Test results published in PubChem BioAssay (NCATS).
Records with an inconclusive call do not appear. A number with no mark means an inactive call. Calls of active or inactive are those of the source. The call rests on the fitted dose curve; in most records, active means well fitted curve in the direction sought with a large enough effect; inconclusive means small, poorly fitted or top-dose-only effect, or another doubt; inactive means no such curve, though single readings can be large; an effect the other way counts as inactive or inconclusive. Starred links: 1 amine or outer side, 2 acyl side, 3 side chain; linkers in the order of their positions; H or OH if unused. Positions of bridges follow the written chain, without caps; N, C: chain ends. Non-standard residues stand in square brackets, D forms with d. Residues, ends and D or L forms follow the SMILES beside them. Chains are numbered I, II in the order given. *: point of attachment. Actinocin(9to1) = Cc1c2oc3c(C)ccc(C(=O)[*:1])c3nc-2c(C(=O)[*:2])c(N)c1=O; NMeV = CN[CH](C(=O)O)C(C)C; Nva = CCC[C@H](N)C(=O)O; Cbz = O=C(OCc1ccccc1)*; Sar = CNCC(=O)O

Columns and labels:
[1] = target: Glutathione peroxidase 1 (Homo sapiens) (UniProt P07203); test: Primary qHTS Assay for Inhibitors of Recombinant Selenoprotein Glutathione Peroxidase 1 (GPX1) (AID 1845191); further: nearly all actives have a fitted effect of over 65% in size
Sequence of Glutathione peroxidase 1 (Homo sapiens) (P07203 whole entry, looked up): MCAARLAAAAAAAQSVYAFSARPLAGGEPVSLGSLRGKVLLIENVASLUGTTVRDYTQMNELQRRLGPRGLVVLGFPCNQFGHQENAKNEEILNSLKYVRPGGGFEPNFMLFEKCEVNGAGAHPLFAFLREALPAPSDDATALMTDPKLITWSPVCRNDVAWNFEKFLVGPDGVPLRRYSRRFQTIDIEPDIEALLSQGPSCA
Outline: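 Recombinant GPX1 (10 nM final) was preincubated with compound for 30 min at room temperature, then reacted with 1 mM GSH, 0.5 mM CHP, 0.5 mM NADPH and 100 nM glutathione reductase; NADPH fluorescence (340/450 nm) was read at 0 and 15 min.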

[2] = target: Phospholipid hydroperoxide glutathione peroxidase GPX4 (Homo sapiens) (UniProt P36969); test: Primary qHTS Assay for Inhibitors of Recombinant Selenoprotein Glutathione Peroxidase 4 (GPX4) (AID 1845192); further: nearly all actives have a fitted effect of over 65% in size; further: potency means the concentration at half of the fitted maximal effect; on activity change, negative = inhibition: series mostly up to about 50 µM; on the % scale 0 is the no-effect control and ±100 the full control effect
Sequence of Phospholipid hydroperoxide glutathione peroxidase GPX4 (Homo sapiens) (P36969 whole entry, looked up): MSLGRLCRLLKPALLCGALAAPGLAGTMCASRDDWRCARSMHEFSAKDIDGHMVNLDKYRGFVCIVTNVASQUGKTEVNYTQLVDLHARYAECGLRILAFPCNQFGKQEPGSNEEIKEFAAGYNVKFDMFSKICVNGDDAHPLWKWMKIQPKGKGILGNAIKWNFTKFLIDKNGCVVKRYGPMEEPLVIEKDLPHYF
Outline: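 GR-coupled readout: 100 nM GR, 1 mM GSH, 0.5 mM NADPH; NADPH fluorescence (ex 340/em 450 nm) read at t=0 and after 15 min RT. GPX4 200 nM, preincubated 30 min with compound; substrate 0.5 mM CHP.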

[3] = Quantitative High-Throughput drug screen in 47 multiple myeloma cell lines against the NCATS MIPE library collection: FR4_PLB cell viability assay (AID 1918924; further: nearly all actives have a fitted effect of over 35% in size; further: potency means the concentration at half of the fitted maximal effect)
Outline: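 CellTiter-Glo luminescence (ATP) after 48 h compound exposure, 37C/5% CO2; 500 cells/well; MIPE 4.0 approved/investigational drugs pinned in; DMSO = 100%, media only = 0% viability.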

[4] = Quantitative High-Throughput drug screen in 47 multiple myeloma cell lines against the NCATS MIPE library collection: Delta47_JCRB cell viability assay (AID 1918925; further: nearly all actives have a fitted effect of over 45% in size; further: potency means the concentration at half of the fitted maximal effect)
Outline: (§1)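 Inhibition of cell viability is measured here. Each line was plated at 500 cells per well, treated with MIPE 4.0 drugs, kept 48 hours at 37C, then assayed for ATP content by CellTiter-Glo luminescence.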

[5] = Quantitative High-Throughput drug screen in 47 multiple myeloma cell lines against the NCATS MIPE library collection: EJM_DSMZ cell viability assay (AID 1918926; further: nearly all actives have a fitted effect of over 30% in size; further: potency means the concentration at half of the fitted maximal effect)
Outline: as §1

[6] = Quantitative High-Throughput drug screen in 47 multiple myeloma cell lines against the NCATS MIPE library collection: AMO1_DSMZ cell viability assay (AID 1918927; further: nearly all actives have a fitted effect of over 30% in size; further: potency means the concentration at half of the fitted maximal effect)
Outline: as §1

[7] = Quantitative High-Throughput drug screen in 47 multiple myeloma cell lines against the NCATS MIPE library collection: ARP1_JJKsccF8 cell viability assay (AID 1918928; further: nearly all actives have a fitted effect of over 40% in size; further: potency means the concentration at half of the fitted maximal effect)
Outline: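 Myeloma cells, 500 per well, were exposed to MIPE 4.0 drugs by pin transfer for 48 h at 37 °C, 5% CO2. Viability was read as ATP luminescence with CellTiter-Glo, normalised to DMSO-only (100%) and medium-only (0%) wells.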

| SMILES | Potency [1] | Potency [2] | Potency [3] | Potency [4] | Potency [5] | Potency [6] | Potency [7] | outcome [1] | activity change, negative = inhibition [2] |
| --- | --- | --- | --- | --- | --- | --- | --- | --- | --- |
| O=C1CSC(=O)N1C(CCc1ccncc1)COc1ccc(-c2cccc([N+](=O)[O-])c2)cc1 (configuration not stated) | inactive | inactive | 18.7 µM (active) | 4.18 µM (active) | 0.935 µM (active) | inactive | 3.32 µM (active) |  |  |
| NC(=O)Nc1cc(-c2ccc(CN3CCOCC3)cc2)sc1C(N)=O | inactive | inactive | 18.7 µM (active) | 2.09 µM (active) | 20.9 µM (active) | 2.96 µM (active) | 18.7 µM (active) |  |  |
| CN(C)CCN1C(=O)c2cccc3cc(N)cc(c23)C1=O | inactive | inactive | 23.5 µM (active) |  | 23.5 µM (active) |  |  |  |  |
| CCCNS(=O)(=O)Nc1ncnc(OCCOc2ncc(Br)cn2)c1-c1ccc(Br)cc1 | inactive | inactive | inactive | 2.64 µM (active) |  |  | inactive |  |  |
| NC(=O)N1CCC(CC(=O)N2CCC([C@H]3c4ncc(Br)cc4CCc4cc(Cl)cc(Br)c43)CC2)CC1 | inactive | inactive | 20.9 µM (active) | 8.33 µM (active) |  | 7.43 µM (active) | 13.2 µM (active) |  |  |
| CCN(C(=O)c1c(O)c2c(Cl)cccc2n(C)c1=O)c1ccccc1 | inactive | inactive | inactive | inactive | inactive |  | inactive |  |  |
| Cc1cc(Nc2ncc3c(n2)N(C)C(=O)N(c2cc(NC(=O)c4cccc(C(F)(F)F)c4)ccc2C)C3)n(C)n1 | inactive | inactive | 0.418 µM (active) | 0.209 µM (active) | 0.662 µM (active) | 0.833 µM (active) | 0.743 µM (active) |  |  |
| CC(C)[C@H](CO)Nc1nc(Nc2cccc(Cl)c2)c2ncn(C(C)C)c2n1 | inactive | inactive | 16.6 µM (active) |  | 23.5 µM (active) | inactive |  |  |  |
| Cn1c(Nc2ccc(C(F)(F)F)cc2)nc2cc(Oc3ccnc(-c4ncc(C(F)(F)F)[nH]4)c3)ccc21 | inactive | inactive | 18.7 µM (active) | 0.662 µM (active) |  | 9.35 µM (active) | 20.9 µM (active) |  |  |
| CN(C)c1ccc2cc(C(=O)N[C@@H](CCCN=C(N)CCl)C(=O)NCc3ccccc3)ccc2c1 | inactive | inactive | 11.8 µM (active) |  | 1.32 µM (active) | 1.66 µM (active) | 18.7 µM (active) |  |  |
| CC(=O)OC[C@@H]1O[C@@H](n2ccc(=O)[nH]c2=O)[C@H](OC(C)=O)[C@H]1OC(C)=O | inactive | inactive | inactive | inactive |  | inactive | inactive |  |  |
| CN(CC(=O)N(Cc1ccc(C2CCCCC2)cc1)c1ccc(C(=O)O)c(O)c1)S(=O)(=O)c1c(F)c(F)c(F)c(F)c1F | inactive | 11.4 µM (active) | 20.9 µM (active) | 5.9 µM (active) |  | 5.26 µM (active) | 23.5 µM (active) |  |  |
| O=C(O)CCCCC(CCSCc1ccccc1)SCc1ccccc1 (configuration not stated) | inactive | 20.2 µM (active) | inactive | inactive | inactive |  | inactive |  |  |
| CC(C)C[C@H](NC(=O)CNC(=O)c1cc(Cl)ccc1Cl)B1OC(=O)CC(CC(=O)O)(C(=O)O)O1 (some centres not stated) | inactive | inactive | 0.0418 µM (active) | 0.0332 µM (active) | 0.0833 µM (active) | 0.0235 µM (active) | 0.0332 µM (active) |  |  |
| COc1cc(O)c2c(c1)C1OC1C[C@H](O)[C@H](O)C(=O)C=CC[C@H](C)OC2=O (some centres not stated) | inactive | inactive | 3.32 µM (active) | 4.18 µM (active) | 7.43 µM (active) | 2.96 µM (active) | 4.69 µM (active) |  |  |
| Cn1cc(C2=C(c3c4n(c5ccccc35)CCC(CN)C4)C(=O)NC2=O)c2ccccc21 (configuration not stated) |  |  | 18.7 µM (active) | 5.26 µM (active) | 9.35 µM (active) | 10.5 µM (active) | 18.7 µM (active) | inactive [at 9.52 µM] | -6.23% [at 9.73 µM] |
| CCc1c(O)cc(O)c(C(=O)c2ccc(OCCN3CCOCC3)c(OC)c2)c1CC(=O)N(CCOC)CCOC | inactive | inactive | 1.18 µM (active) | 1.66 µM (active) |  | inactive | 1.48 µM (active) |  |  |
| Cc1c2oc3c(C)ccc(C(=O)NC4C(=O)NC(C(C)C)C(=O)N5CCCC5C(=O)N(C)CC(=O)N(C)C(C(C)C)C(=O)OC4C)c3nc-2c(C(=O)NC2C(=O)NC(C(C)C)C(=O)N3CCCC3C(=O)N(C)CC(=O)N(C)C(C(C)C)C(=O)OC2C)c(N)c1=O (configuration not stated) (I: TVP[Sar][NMeV] / II: TVP[Sar][NMeV]; ester I:1-I:C, II:1-II:C; linker I:N-II:N via Actinocin(9to1); configuration not given here) | inactive | inactive | inactive |  | inactive | inactive | inactive |  |  |
| CC(C)c1cnn2c(NCc3ccccc3)cc(NCCCCCCN)nc12 | inactive | inactive | 18.7 µM (active) |  | 13.2 µM (active) | 23.5 µM (active) | 16.6 µM (active) |  |  |
| CCC[C@@H](C=O)NC(=O)[C@H](CC(C)C)NC(=O)[C@H](CC(C)C)NC(=O)OCc1ccccc1 (Cbz-Leu-Leu-[Nva]-aldehyde) | inactive | inactive | 0.833 µM (active) | 0.332 µM (active) |  | 0.296 µM (active) |  |  |  |
| C[C@@H]1C(=O)O[C@H]2CC34[C@H]5C[C@@H](C(C)(C)C)C36[C@H](OC(=O)[C@@H]6O)O[C@@]4(C(=O)O5)[C@]21O (some centres not stated) | inactive | inactive | inactive |  | inactive | inactive | inactive |  |  |
